Bioassay records (PubChem BioAssay)
Pol kappa inh-1 = inhibitors of human DNA polymerase kappa. AID 588579. Potency, µM (series often up to 107 µM), without a hit: at the highest dose activity, negative = inhibition, most hits filed as inhibitors. purified Pol kappa, fluorescent DNA synthesis assay, 10 min. actives 0.53% (n = 400,000); note: potency is the fitted concentration of half-maximal effect; % is set by controls: 0 for no effect and ±100 for the full control effect
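50 nM final substrate added after 15 min RT preincubation of 10 nM Pol kappa with compound; fluorescence read at 0 and 10 min.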
Pol beta inh = inhibitors of human DNA polymerase beta; P06746; Pol beta primer extension/strand displacement, fluorescence kinetic; Potency, µM (doses to about 114 µM), for inactives: at the highest dose activity change, negative = inhibition, usual class: inhibitors; actives 1.3% (n = 340,000); AID 485314; note: potency is the fitted concentration of half-maximal effect; % is set by controls: 0 for no effect and ±100 for the full control effect
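Kinetic readout of DNA synthesis with strand displacement by Pol beta. Compound and 10 nM enzyme sit 15 min at room temperature; 50 nM substrate starts the reaction, read immediately and at 10 min.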
PI5P4K alpha inh = inhibitors of human PI5P4K alpha; P48426; PI5P4Kalpha enzyme, ADP-Glo luminescence, 60 min; stronger effect = lower value; max response, %; actives 1.2% (n = 330,000); AID 652105; active = max response of -50% or lower; inconclusive = between -30% and -50%; inactive = -30% or higher; note: value at the top dose of about 77 µM; % is set by controls: 0 for no effect and ±100 for the full control effect
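Enzyme plus substrate dispensed, test compounds pinned in, then ATP (5 microM final) added. After 60 min at RT, ADP-Glo reagent 1 for 45 min and reagent 2 for 30 min preceded luminescence imaging.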
ALOX12 inh = inhibitors of human 12S-lipoxygenase ALOX12; purified 12hLO, xylenol orange hydroperoxide absorbance; Potency, µM (doses to about 108 µM), for the others: at the top dose activity change, negative = inhibition, actives largely listed as inhibitors; actives 1.1% (n = 580,000); AID 1671190; note: potency is the fitted concentration of half-maximal effect; % is set by controls: 0 for no effect and ±100 for the full control effect
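Purified human 12hLO (150 nM final) in 25 mM Hepes, 0.01% Triton X-100, pH 7.0 was preincubated 15 min at room temperature with compound. Then 40 uM arachidonic acid was added, 30 min. Hydroperoxide was read by Fe-XO absorbance ratio 573/405 nm.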
Pol iota inh = blocks human DNA polymerase iota activity; Q9UNA4; Pol iota fluorescent replication assay, 10 min; Potency, µM (series often up to 115 µM), for inactives: top-dose activity, negative = inhibition, actives largely listed as inhibitors; actives 1% (n = 390,000); note: potency is the fitted concentration of half-maximal effect
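Pol iota at 10 nM preincubated 15 min with compounds at room temperature; reaction started with fluorescent substrate, 50 nM final. Fluorescence read kinetically at 0 and 10 min; buffer-only wells as negative control.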
Pol eta inh-1 = DNA polymerase eta (human) inhibition; Q9Y253; recombinant Pol eta, fluorescent DNA replication assay; Potency, µM (doses to about 114 µM), for inactives: at the highest dose activity change, negative = inhibition, hits mostly inhibitors; actives 1.2% (n = 390,000); note: potency is the fitted concentration of half-maximal effect; % is set by controls: 0 for no effect and ±100 for the full control effect
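Pol eta at 10 nM preincubated with compounds 15 min at room temperature; reaction started with fluorescent substrate (50 nM final) and read kinetically at 0 and 10 min.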
GALK confirm = galactokinase (human) inhibition, confirmation | shares compounds with Pol eta inh-1 | purified GALK, Kinase-Glo ATP depletion luminescence | Potency, µM (series often up to 115 µM), for inactives: top-dose activity, negative = inhibition, actives largely listed as inhibitors | actives 70% (n = 150) | AID 2015
GALK redox cs = counter-screen for GALK inhibitors: redox cycling H2O2 generation; actives 40% (n = 150); AID 2035; Phenol red-HRP H2O2 redox cycling, absorbance 600 nm; Potency, µM (highest dose often 115 µM), without a hit: top-dose activity change, negative = H2O2 signal, usual class: inhibitors; shares compounds with Pol eta inh-1
HEK293 viability = HEK-293 cytotoxicity, GALK inhibitor secondary; AID 2547; shares compounds with Pol eta inh-1; Potency, µM (top dose mostly 46.1 µM), for the others: at the highest dose activity change, negative = cytotoxicity, hits mostly inhibitors; actives 10% (n = 170); HEK-293 viability, ATP luminescence (CellTiter-Glo), 24/48 h; note: potency is the fitted concentration of half-maximal effect; % is set by controls: 0 for no effect and ±100 for the full control effect
Pol kappa inh-2 = confirmation of human DNA polymerase kappa inhibitors. shares compounds with Pol eta inh-1. purified Pol-kappa, fluorescent strand-displacement substrate. Potency, µM, actives largely listed as inhibitors. actives 76% (n = 920). AID 720501; note: potency is the fitted concentration of half-maximal effect
Pol eta inh-2 = confirmation of human DNA polymerase eta inhibitors. shares compounds with Pol eta inh-1. Pol eta primer extension, TAMRA/BHQ fluorescence, 10 min. Potency, µM, usual class: inhibitors. actives 64% (n = 2,600); note: potency is the fitted concentration of half-maximal effect
Active calls of the source: *; ? = inconclusive; . = no result given; [ ] = remark or other dose. Only some compounds are listed: those with a hit (about 2.9% of all), similar ones and a draw of the others. Unless noted, calls come from the whole dose curve; as a rule, active = well fitted curve in the direction sought with a large enough effect; inconclusive = small, poorly fitted or top-dose-only effect, or another doubt; inactive = no such curve, though single readings can be large; an effect the other way counts as inactive or inconclusive.

SMILES	Pol kappa inh-1	Pol beta inh	PI5P4K alpha inh	ALOX12 inh	Pol iota inh	Pol eta inh-1	Pol eta inh-2	others
COc1cc(/C=C2/SC(=O)NC2=O)ccc1OCc1ccccc1	-13%	-27%	5	-6%	?	13%	.
O=C(NC1CCCCC1)c1sc(=S)n2c1[nH]c(=O)c1ccccc12	-23%	18µM*	36	?	-25%	25µM*	.	Pol kappa inh-2=?
Cc1nn(CCc2nn[nH]n2)c2nc(-c3ccc(C4CCCCC4)cc3)cc(C(F)(F)F)c12	-35%	?	28	?	29%	45µM*	?
Cc1ccccc1NS(=O)(=O)c1ccc2[nH]cc(C(=O)N3CCCC3)c(=O)c2c1	5%[60.1 µM]	?	.	-21%	?	89µM*	?
Cn1c2ccccc2c2cc(/C=N/NC(=O)c3cc(O)cc(O)c3)ccc21	?	89µM*	-74*	?	28µM*	22µM*	54*	Pol kappa inh-2=47*
CCCNC(=O)c1ccc2nc(-c3ccccc3)c(-c3ccccc3)nc2c1	-4%	-16%	7	29%	5%	-12%	.
CC1(c2ccccc2)N(Cc2cccnc2)C(=O)OC12CCN(Cc1ccccc1O)CC2 (centres undefined)	.	.	.	44%	.	.	.
O=C(C1CCN(C2CC(=O)N(c3cccc(Cl)c3)C2=O)CC1)N1CCCCCC1 (centres undefined)	-4%	2%	8	0%	0%	-1%	.
CCc1ccccc1NC(=O)CN1CCN(C(=O)c2ccc(OCc3cn4ccccc4n3)cc2)CC1	-7%	.	0	13%	22%	-18%	.
COc1ccc(C(=O)/C=C/c2ccsc2)cc1CSCC(=O)O	-17%	35µM*	-13	?	13µM*	20µM*	76*
CCN(CC)c1ccc(NC(=O)CSc2ccsc2[N+](=O)[O-])c(C)c1	?	25µM*	?	?	?	45µM*	?	Pol kappa inh-2=60*
COCCSc1nc2c(c(=O)n(C)c(=O)n2C)n1Cc1ccccc1Cl	.	.	.	-13%	.	.	.
CN1CCN(C(=S)NC(=O)c2ccc(Br)cc2)CC1	-4%	9%	-8	?	20%	-13%	.
CC(=O)c1cc(C(=O)N2C[C@H]3CC[C@@H]2CN(CCCc2ccccc2)C3)cs1	.	.	.	10%	.	.	.
O=C(/C=C/c1ccco1)c1ccc(NC(=O)C23CC4CC(CC(C4)C2)C3)cc1	?	7.1µM*	-77*	?	?	10µM*	?
COc1ccc(CNC(=O)N(C)CCOc2ccccc2C)cc1OC	.	.	.	-7%	.	.	.
CC(=O)c1ccc(NC(=O)Nc2ccc3snnc3c2)cc1	-24%	?	.	?	89µM*	?	.	Pol kappa inh-2=?
Cc1ccc(N)c(OCC(F)F)c1	.	.	.	35%	.	.	.
COc1cc(N(C(C)=O)c2ccc(O)c(C(=O)O)c2)c2ncccc2c1	.	.	?	-22%	.	50µM*	85*
CC#CCCCC(=O)Nc1cccc(C(=O)O)c1	?	4%	-5	0%	?	14µM*	?
CCCCNC(=S)N/N=C/C1=CCC2CC1C2(C)C (centres undefined)	-19%	22%	11	?	11%	?	.
COc1cc(/C=C/C(=O)O)cc(S(=O)(=O)Nc2ccccc2C(=O)NCc2ccco2)c1OC	?	.	2	-2%	?	22µM*	?
Cc1nnc([C@H]2CCN(Cc3c[nH]c4ccccc34)C2)o1	.	.	.	17%[176 µM]	.	.	.
CCCN(CCC)S(=O)(=O)c1ccc(NC(=O)Cc2cccs2)cc1	-36%	?	.	-16%	?	?	76*
CC(C)c1ccc(NS(=O)(=O)c2ccc3[nH]cc(C(=O)N4CCCC4)c(=O)c3c2)cc1	?	?	.	?	79µM*	?	43*
SMILES	Pol kappa inh-1	Pol beta inh	PI5P4K alpha inh	ALOX12 inh	Pol iota inh	Pol eta inh-1	Pol eta inh-2	others
O=C(O)c1ccc(S(=O)(=O)N[C@H](Cc2ccc(O)cc2)C(=O)O)cc1	.	.	.	.	.	.	34*
CCOC(=O)c1ccc(NC(=O)Cn2c(N3CCN(c4ccccc4)CC3)nc(C)cc2=O)cc1	.	.	.	-1%	.	.	.
O=C(O)c1cc([N+](=O)[O-])cc2c1C=Cc1ccccc1O2	?	56µM*	-9	?	?	28µM*	.	Pol kappa inh-2=?
Cc1ccccc1C(=O)N/N=C/c1ccc([N+](=O)[O-])s1	-6%	-2%	.	-29%	?	-6%	.
Cc1noc([C@@H](C)NC(=O)Cc2ccccc2)c1C(=O)O	.	.	.	18%[176 µM]	.	.	.
CS(=O)(=O)N1Cc2ccccc2CC1C(=O)OCC(=O)NCc1ccccc1 (centres undefined)	?	.	?	-15%	79µM*	16µM*	?
O=C(CSc1nnc(-c2cccnc2)o1)Nc1ccc(Cl)cc1	-2%	-1%	-1	3%	50%	-10%	.
COc1ccccc1-c1cc(-n2ccnc2)ncn1	2%[60.1 µM]	.	.	-27%	.	.	.
Cc1cc(SCC(=O)N/N=C/c2ccc(O)c(O)c2)nc2ccccc12	?	8.9µM*	?	-12%	50µM*	20µM*	38*
CCc1sc(C(=O)Nc2ccc3c(c2)OCCO3)cc1Br	.	.	.	-14%	.	.	.
COc1ccccc1-c1ccc(SCC(=O)NCCc2ccccc2)nn1	10%	24%	10	3%	167%	-22%	.
